# Measured values: the supplement of paper PMC8728848
# This excerpt belongs to a sample that is enriched for the strongest signals.
# B1: RVL (Remusatia vivipara), B5LYJ9 (protein)
# chain: MAKLLLFLLPAILGLLVPRSAVALGTNYLLSGQTLDTEGHLKNGDFDLVMQDDCNLVLYNGNWQSNTANNGRDCKLTLTDYGELVIKNGDGSTVWKSGAQSVKGNYAAVVHPDGRLVVLGPSVFKIDPWVRGLNSLRFRNIPFTNNLLFSGQVLYGDGRLTAKNHQLVMQGDCNLVLYGGKYGWQSNTHGNGEHCFLRLNHKGELIIKDDDFKTIWSSRSSSKQGEYVLILQDDGFGVIYGPAIFETSSKRSIAAS
# Legend:
# Assay in all cases: glycan array binding signal (z-score within array); higher = stronger binding
# Conditions in all cases: glycan notation: IUPAC condensed, linker removed
# [1] = biological target: Fuc(a1-2)Gal(b1-4)GlcNAc(b1-3)Gal(b1-4)GlcNAc(b1-3)Gal(b1-4)GlcNAc
# Procedure, shortened: (§1)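 Negative Z-scores can be read as non-binding. The Z-score is calculated within each array and then averaged across arrays of one protein sequence at different concentrations or buffers and across linkers. Arrays, 3228 in all, were curated from the Consortium for Functional Glycomics database and kept only where the protein sequence was available.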
# [2] = biological target: Fuc(a1-2)Gal(b1-4)[Fuc(a1-3)]GlcNAc(b1-2)Man(a1-6)[Fuc(a1-2)Gal(b1-4)[Fuc(a1-3)]GlcNAc(b1-2)Man(a1-3)]Man(b1-4)GlcNAc(b1-4)[Fuc(a1-6)]GlcNAc
# Procedure, shortened: as §1
# [3] = biological target: Fuc(a1-2)Gal6S(b1-3)GlcNAc6S
# Procedure, shortened: as §1
# [4] = biological target: Fuc(a1-2)Gal6S(b1-4)Glc6S
# Procedure, shortened: as §1
# [5] = biological target: Fuc(a1-2)[Gal(a1-3)]Gal(b1-4)[Fuc(a1-3)]Glc
# Procedure, shortened: as §1
# [6] = biological target: Fuc(a1-3)[Gal(b1-4)]GlcNAc(b1-2)Man(a1-3)[Fuc(a1-3)[Gal(b1-4)]GlcNAc(b1-2)Man(a1-6)]Man(b1-4)GlcNAc(b1-4)[Fuc(a1-6)]GlcNAc
# Procedure, shortened: as §1
# [7] = biological target: Fuc(a1-3)[GalNAc(b1-4)]GlcNAc
# Procedure, shortened: as §1
# [8] = biological target: Gal(a1-3)Gal(b1-3)GlcNAc(b1-2)Man(a1-3)[Gal(a1-3)Gal(b1-3)GlcNAc(b1-2)Man(a1-6)]Man(b1-4)GlcNAc(b1-4)GlcNAc
# Procedure, shortened: as §1
# [9] = biological target: Gal(a1-3)Gal(b1-3)GlcNAc(b1-3)GalNAc
# Procedure, shortened: as §1
# [10] = biological target: Gal(a1-3)Gal(b1-4)GlcNAc(b1-3)GalNAc
# Procedure, shortened: as §1
# [11] = biological target: Gal(a1-4)Gal(b1-3)GlcNAc(b1-2)Man(a1-3)[Gal(a1-4)Gal(b1-3)GlcNAc(b1-2)Man(a1-6)]Man(b1-4)GlcNAc(b1-4)GlcNAc
# Procedure, shortened: as §1
# [12] = biological target: Gal(a1-4)Gal(b1-4)GlcNAc(b1-2)Man(a1-3)[Gal(a1-4)Gal(b1-4)GlcNAc(b1-2)Man(a1-6)]Man(b1-4)GlcNAc(b1-4)GlcNAc
# Procedure, shortened: as §1
# [13] = biological target: Gal(b1-3)GlcNAc(b1-3)Gal(b1-4)GlcNAc
# Procedure, shortened: as §1
# [14] = biological target: Gal(b1-3)GlcNAc(b1-3)Gal(b1-4)GlcNAc(b1-6)[Gal(b1-3)GlcNAc(b1-3)]Gal(b1-4)Glc
# Procedure, shortened: as §1
# [15] = biological target: Gal(b1-3)GlcNAc(b1-3)GalNAc
# Procedure, shortened: as §1
# [16] = biological target: Gal(b1-3)GlcNAc(b1-6)Gal(b1-4)GlcNAc
# Procedure, shortened: as §1
# [17] = biological target: Gal(b1-4)GlcNAc(a1-6)Gal(b1-4)GlcNAc
# Procedure, shortened: as §1
# [18] = biological target: Gal(b1-4)GlcNAc(b1-2)Man(a1-3)[Gal(b1-4)GlcNAc(b1-2)Man(a1-6)]Man(b1-4)GlcNAc(b1-4)[Fuc(a1-6)]GlcNAc
# Procedure, shortened: as §1
# [19] = biological target: Gal(b1-4)GlcNAc(b1-2)Man(a1-6)Man(b1-4)GlcNAc(b1-4)GlcNAc
# Procedure, shortened: as §1
# [20] = biological target: Gal(b1-4)GlcNAc(b1-3)Gal(b1-4)Glc
# Procedure, shortened: as §1
# [21] = biological target: Gal(b1-4)GlcNAc(b1-6)Gal(b1-4)GlcNAc
# Procedure, shortened: as §1
# [22] = biological target: GalNAc(b1-3)Gal(a1-4)Gal(b1-4)GlcNAc(b1-3)Gal(b1-4)Glc
# Procedure, shortened: as §1
# [23] = biological target: GalNAc(b1-3)Gal(a1-6)Gal(b1-4)Glc
# Procedure, shortened: as §1
# [24] = biological target: GlcA(b1-3)GlcNAc
# Procedure, shortened: as §1
# [25] = biological target: GlcA(b1-6)Gal
# Procedure, shortened: as §1
# [26] = biological target: GlcNAc(a1-4)Gal(b1-4)GlcNAc(b1-3)Gal(b1-4)GlcNAc(b1-3)Gal(b1-4)GlcNAc
# Procedure, shortened: as §1
# [27] = biological target: GlcNAc(a1-4)Gal(b1-4)GlcNAc(b1-3)Gal(b1-4)[Fuc(a1-3)]GlcNAc(b1-3)Gal(b1-4)[Fuc(a1-3)]GlcNAc
# Procedure, shortened: as §1
# [28] = biological target: GlcNAc(b1-2)Man(a1-3)[GlcNAc(b1-2)Man(a1-6)]Man(b1-4)GlcNAc(b1-4)GlcNAc
# Procedure, shortened: as §1
# [29] = biological target: GlcNAc(b1-2)[GlcNAc(b1-4)]Man(a1-3)[GlcNAc(b1-2)Man(a1-6)]Man(b1-4)GlcNAc(b1-4)GlcNAc
# Procedure, shortened: as §1
# [30] = biological target: GlcNAc(b1-3)Gal(b1-4)GlcNAc
# Procedure, shortened: as §1
# [31] = biological target: GlcNAc(b1-3)Man
# Procedure, shortened: as §1
# [32] = biological target: Man(a1-2)Man(a1-3)Man
# Procedure, shortened: as §1
# [33] = biological target: Man(a1-3)[Man(a1-6)]Man(a1-6)[Man(a1-2)Man(a1-3)]Man(b1-4)GlcNAc(b1-4)GlcNAc
# Procedure, shortened: as §1
# [34] = biological target: Man(a1-3)[Man(a1-6)]Man(a1-6)[Man(a1-3)]Man
# Procedure, shortened: as §1
# [35] = biological target: Man(a1-3)[Man(a1-6)]Man(b1-4)GlcNAc(b1-4)GlcNAc
# Procedure, shortened: as §1
# [36] = biological target: Man(a1-3)[Man(a1-6)]Man(b1-4)GlcNAc(b1-4)[Fuc(a1-6)]GlcNAc
# Procedure, shortened: as §1
# [37] = biological target: Neu5Ac(a2-3)Gal(b1-4)GlcNAc(b1-2)[Neu5Ac(a2-3)Gal(b1-4)GlcNAc(b1-6)]Man(a1-6)[Neu5Ac(a2-3)Gal(b1-4)GlcNAc(b1-2)Man(a1-3)]Man(b1-4)GlcNAc(b1-4)GlcNAc
# Procedure, shortened: as §1
# [38] = biological target: Neu5Ac(a2-3)Gal(b1-4)GlcNAc(b1-3)Gal
# Procedure, shortened: as §1
# [39] = biological target: Neu5Ac(a2-3)Gal(b1-4)GlcNAc6S
# Procedure, shortened: as §1
# [40] = biological target: Neu5Ac(a2-6)Gal(b1-4)GlcNAc(b1-2)Man(a1-6)[GlcNAc(b1-2)Man(a1-3)]Man(b1-4)GlcNAc(b1-4)GlcNAc
# Procedure, shortened: as §1
# [41] = biological target: Neu5Ac9Ac(a2-3)Gal(b1-3)GlcNAc
# Procedure, shortened: as §1
# [42] = biological target: Neu5Gc(a2-3)Gal(b1-4)GlcNAc
# Procedure, shortened: as §1
binder,measurement,setting,value
B1,glycan array binding signal (z-score),[1],-0.272
same,glycan array binding signal (z-score),[2],9.79
same,glycan array binding signal (z-score),[3],0.483
same,glycan array binding signal (z-score),[4],-0.151
same,glycan array binding signal (z-score),[5],-0.32
same,glycan array binding signal (z-score),[6],0.076
same,glycan array binding signal (z-score),[7],-0.292
same,glycan array binding signal (z-score),[8],0.313
same,glycan array binding signal (z-score),[9],-0.166
same,glycan array binding signal (z-score),[10],-0.178
same,glycan array binding signal (z-score),[11],1.75
same,glycan array binding signal (z-score),[12],1.93
same,glycan array binding signal (z-score),[13],-0.252
same,glycan array binding signal (z-score),[14],-0.574
same,glycan array binding signal (z-score),[15],-0.055
same,glycan array binding signal (z-score),[16],0.004
same,glycan array binding signal (z-score),[17],-0.142
same,glycan array binding signal (z-score),[18],7.05
same,glycan array binding signal (z-score),[19],-0.136
same,glycan array binding signal (z-score),[20],-0.252
same,glycan array binding signal (z-score),[21],-0.216
same,glycan array binding signal (z-score),[22],-0.066
same,glycan array binding signal (z-score),[23],-0.17
same,glycan array binding signal (z-score),[24],-0.098
same,glycan array binding signal (z-score),[25],-0.23
same,glycan array binding signal (z-score),[26],0.124
same,glycan array binding signal (z-score),[27],0.3
same,glycan array binding signal (z-score),[28],0.913
same,glycan array binding signal (z-score),[29],2.4
same,glycan array binding signal (z-score),[30],-0.145
same,glycan array binding signal (z-score),[31],-0.227
same,glycan array binding signal (z-score),[32],-0.197
same,glycan array binding signal (z-score),[33],3.91
same,glycan array binding signal (z-score),[34],0.224
same,glycan array binding signal (z-score),[35],3.8
same,glycan array binding signal (z-score),[36],6.15
same,glycan array binding signal (z-score),[37],3.54
same,glycan array binding signal (z-score),[38],-0.103
same,glycan array binding signal (z-score),[39],-0.033
same,glycan array binding signal (z-score),[40],-0.207
same,glycan array binding signal (z-score),[41],-0.284
same,glycan array binding signal (z-score),[42],-0.111
